tested on: PPARa:RXRa (NR concentration 270 nM, RXRa partner concentration 90 nM); test: PBM binding z-score (relative to random genomic background probes); higher = stronger binding; sequences stand for … in GC…GCGATTGACAGCGTAGAATGAAGG
Method: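 Protein-binding microarray (Agilent 4x180K custom design, double-stranded 60-nt probes: 5' GC cap, 34-nt variable region, 24-nt constant primer region; full probe sequence given). Purified or IVT nuclear receptor:RXRα heterodimers (3:1 NR:RXRα, mostly 270:90 nM) or homodimers were incubated for 1 h in PBS with 2% milk and no ligand, then detected with Alexa488 antibodies. Fluorescence from o1-orientation probes (~5 replicates averaged) was converted to z-scores against 500 random hg19 background probes. Variable regions are seed direct-repeat (DR0–DR5) sites, all their single-nucleotide variants and half-site ablations.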

Row | Sequence | PBM binding z-score
1 | TCTTGTAGGTCAATAGAGGTTAAGAAAGTGCGCT | 5.13
2 | CCGAGAAGGTTACGAGGGGGCATTCAGTGCGAAT | 4.3
3 | TCTAGTTGGTCACGGAGGGCACACACGACGGGTA | 1.38
4 | CCTACTGGTCCAAGGTCATTGATCAGTCAAAGCA | 3.59
5 | CAAACAAGGTCACCGGAAGGTCAAAGTCCGCATG | 6.58
6 | CGAACAAGGTCATTGACAGGACAGTGAATAGTAA | 5.93
7 | AATACAGGGTCATCTTAGGCCAGAGTACGCACAG | 6.06
8 | TACCCTAGGTCATTCAGGGGCCAGTATAGAAAGC | 3.81
9 | AGAATGAGGTCACCAAAGATCAGGGAAACGCTTG | 6.33
10 | AGTCAAAGTTCATCTAGGTCACGTAAGATATGCT | 5.68
11 | CAAAATAGGTCACCGGAAGGTCAAAGTCCGCATG | 6.51
12 | CGAACTAGGTCAAGGCCAGTGAATCTCCGCACGC | 5.04
13 | CGTCAAAGTTCAACTGAGGTAACGTAAAGCACGC | 5.29
14 | ATATGTAGGTTACATCCGGGTCATCCAGGCTATG | 4.41
15 | TCTAGTTGGTCACGGAGGTCACAAACGACGGGTA | 3.87
16 | CGAACTAGGTCATCCAGGTCAGTGAATACATTGA | 5.17
17 | CGAACAAGGTCATCCAGGACAGTGAATACATTGA | 5.9
18 | TGTCAAAGTTCAAAGGTGACGTAAGTATCCACAC | 6.09
19 | TCTCGGAGGACACAAAGGTCAGAGCTTTCCAGAG | 3.86
20 | AGTCAAAGTTCAGGACGACGTAACGTAAAGCACG | 2.98

Row | Sequence | PBM binding z-score
21 | CGTCAAAGTTCAACTAAGGTTACGTAAAGCACGC | 5.63
22 | AATACAGGGTAACTAGGCCAGAGTAGGTACGAAT | 2.01
23 | CCTTACGGGTCACTCCAGGTTATATCATCGGAGT | 4.5
24 | ACTTACGGGTCAACGAGGTCATAGCACGCGTATA | 6.12
25 | CGTCCAAGGTCAGCGGGTCAGTGAAAGCGACGTG | 4.79
26 | CGAACTAGGTCATCCAGGACCGTGAATACATTGA | 4.4
27 | CCTTACGGGTAACGAGGTTATAGCACGACGAGCG | 1.62
28 | TCTAGTTGGTCACGGAGGTCCCACACGACGGGTA | 0.66
29 | CGTCCAAAGTCAAAGGTCAGTGAAGAGATGACGG | 5.06
30 | GCATATAGGTAATACAAGGTCAAAGTCCGATTGT | 4.21
31 | AGAATGAGGTCAAGATCAGGGAAACAGAATACAT | 6.42
32 | ATATGTAGGTTAGGGGTCATTCAGGTTGGTTCGC | 6.51
33 | GCTGCGAGGTCAACTGATGGTCAGCTAAAGCTCG | 6.02
34 | CTCGAAAGGTCGTGCTCAGATGAGTATACCAAAC | 4.71
35 | CGAACTAGGTCAAAGGACATTGAAAGGCGACGTA | 6.03
36 | CCGACTGGGGCAAGGTCACCATAACGCACAGCCA | 4.2
37 | GCTAGTTGGTCAGTAAAAGGTGACACACCGGTCG | 1.54
38 | ATATGTAGGTTACCTGGGGTCATTCAGACTAGGC | 5.73
39 | GCTGCTAGGTCAACTGATGGCCAGCTAAAGCTCG | 3.6
40 | CACACTAGGTCACAGAGGTCAAAGTCCGTGCGTA | 6.51

Source: the supplement of paper PMC6555819
